From the supplement of paper PMC6555819

Legend:
Assay in all cases: PBM binding z-score (relative to random genomic background probes); higher = stronger binding; sequences stand for … in GC…GCGATTGACAGCGTAGAATGAAGG
[1] = tested on: FXR:RXRa (NR concentration 270 nM, RXRa partner concentration 90 nM)
Method in brief: (§1)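 Custom Agilent 4×180K protein-binding microarrays carried double-stranded probes. Their 34-nt variable regions held direct-repeat seeds, single-nucleotide variants, half-site ablations and random human genomic background sequences. Arrays were incubated 1 h with ligand-free nuclear receptor dimers in PBS pH 7.4, 2% milk, 0.02% Triton X-100, 1 mM DTT, 0.2 mg/mL BSA and 0.4 mg/ml salmon testes DNA. Antibodies against each partner (one per run) detected binding, and scanned fluorescence was regression-normalized. Binding z-scores use random background probes as reference.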

[2] = tested on: LXRa:RXRa (NR concentration 270 nM, RXRa partner concentration 90 nM)
Method in brief: as §1

[3] = tested on: LXRa homodimer (NR concentration 270 nM)
Method in brief: as §1

[4] = tested on: LXRb:RXRa (NR concentration 270 nM, RXRa partner concentration 90 nM)
Method in brief: as §1

[5] = tested on: LXRb homodimer (NR concentration 270 nM)
Method in brief: as §1

[6] = tested on: PPARa:RXRa (NR concentration 270 nM, RXRa partner concentration 90 nM)
Method in brief: as §1

[7] = tested on: PPARg:RXRa (NR concentration 180 nM, RXRa partner concentration 90 nM)
Method in brief: as §1

[8] = tested on: PPARg:RXRa 270nM:90nM, anti-RXR (NR concentration 270 nM, RXRa partner concentration 90 nM)
Method in brief: as §1

[9] = tested on: PPARg:RXRa 30nM:10nM, anti-RXR (NR concentration 30 nM, RXRa partner concentration 10 nM)
Method in brief: as §1

[10] = tested on: PPARg:RXRa 90nM:30nM, anti-RXR (NR concentration 90 nM, RXRa partner concentration 30 nM)
Method in brief: as §1

Sequence	PBM binding z-score [1]	PBM binding z-score [2]	PBM binding z-score [3]	PBM binding z-score [4]	PBM binding z-score [5]	PBM binding z-score [6]	PBM binding z-score [7]	PBM binding z-score [8]	PBM binding z-score [9]	PBM binding z-score [10]
TCTTGTAGATCAGCAGGTTAAGGAAGCTGGCCAA	0.249	0.362	-0.204	0.224	-0.678	0.814	-0.515	1.47	2.53	2.02
TCTATTAGTTGATTAGGGCAACCGCAACAGCGGA	0.86	0.405	0.129	0.329	0.245	1.06	0.368	1.95	3.34	2.72
TCGGCTAGGTCAGTTGGTCAGCTAACGAGCTGCC	1.1	0.58	-0.132	0.27	-0.753	1.48	0.0282	1.28	0.913	1.11
TCTTGTAGATCAATAGAGGTTGAGAAAGTGCGCT	0.33	0.354	-0.0207	0.212	-0.126	0.471	-0.324	1.44	2.63	1.98
TAGCCTAGGTCATTCAGGGGCCAGTCTAGAAAGC	4.72	3.65	0.514	2.84	0.819	3.29	1.75	2.25	-0.0756	1.15
CGTCCCAGGTCATAGGAGGTCAGTGAAGACAGAT	5.9	6.34	4.26	5.07	0.872	4.83	3.87	4.13	1.16	2.74
TCTGCTAGGTCAACGATGGTAAGCTAATCTGCTA	3.07	2.01	-0.518	1.4	-0.543	2.85	2.51	3.09	1.65	2.31
ACAGACAGGTTATGAAGGTAACTCAGGCTATCAT	0.409	0.85	0.14	0.672	0.2	1.21	0.876	0.402	-0.0537	0.403
ATATGTAGGTTACATCCCGGTCATTCAGGCTATG	1.09	3.77	3.88	1.83	1.18	3.66	4.96	4.25	1.8	3.35
TCATATAGGTAAATGGTAGGTGAAAGTCCGATCT	1.34	1.54	0.813	1.26	0.456	1.8	1.39	3.17	3.85	3.74
CAAACTAAGTCAAGGTCAAAGTCGGTTTGTGCCA	4.9	5.29	5.4	4.15	1.52	4.7	2.82	3.64	1.62	2.78
CGTCCAAGGTCAAGGGTCAGTGAAGAGATGACGG	7.75	5.84	1.02	5	0.392	6.46	8.85	7.9	6.12	7.94
TCGAGTTGGTTAGTCGGGGCATTCAGCCAACATA	0.0149	-0.0453	-0.453	0.513	-0.685	0.218	-0.686	0.5	1.2	0.81
ATATGTAGGTTAAGGCTCATTCAGGTTGGTTCGC	0.549	0.861	0.334	0.683	0.0062	3.43	5.54	5.46	2.91	5.15
CAAACTAGTTCACCGGAAGGTCAAAGTCCGCATG	4.43	4.89	4.71	4.6	1.66	4.24	1.87	2.85	0.587	1.95
CCTACTGGGCCATCAGGTCATTGCTATCAACGTT	1.55	1.63	1.36	1.64	-0.479	2.83	2.62	3.75	1.26	2.92
TCTAGTTGGTCACGGAGGTCACCCACGACGGGTA	3.16	3.23	2.36	2.91	0.635	3.67	3.23	4.07	3.3	3.64
ATCTCTAGGTAAAGTTCACTGAAAGATCGATAGA	2.15	3.16	3.22	2.37	1.29	3.64	5.42	5.61	4.25	5.65
GCGACTGGTGCATCAGCAGGTTACCATAACTTAA	-0.753	-0.531	-0.541	-0.267	-1.02	-0.237	-0.0578	-0.215	-0.641	-0.986
TCTGCTAGGTCGGTTGGTCAGCTAACGAGCTGCC	-1.29	-0.709	-0.834	-0.284	0.368	0.029	-1.04	0.448	0.962	0.78
AGAACTAGGGCAATGAGTTGATAGCACGGGTGGC	-0.0132	-0.254	-0.285	-0.631	-0.61	2.48	4.11	3.2	1.29	2.41
TCTAGTAGATCAATAGAGGTTAAGAAAGTGCGCT	0.905	3.79	0.28	1.96	-0.599	1.98	0.362	1.7	2.76	2.4
ATCGCTAGGTAAAAGTTCAGTGAATCCCGAGGAT	0.352	1.06	0.677	0.618	-0.3	2.84	4.94	5.9	5.05	6.23
AGAATGAGGTAATACGTAGATCAGGGAAGAAAGT	0.302	0.0343	-0.0872	0.215	-0.209	0.49	1.04	0.841	0.517	0.757

Sequence	PBM binding z-score [1]	PBM binding z-score [2]	PBM binding z-score [3]	PBM binding z-score [4]	PBM binding z-score [5]	PBM binding z-score [6]	PBM binding z-score [7]	PBM binding z-score [8]	PBM binding z-score [9]	PBM binding z-score [10]
TCTTGTAGATGAAAGGTTAAGAAAGCCGAAGCCT	1.26	1.83	0.275	1.67	0.361	3.62	5.98	6.86	6.79	7.44
AGTCAAAGTTCAGGACGAGGTAACGTAAAGCACG	3.82	3.74	0.999	1.93	0.286	3.46	4.47	4.95	2.17	3.94
CATACTGGGCCAAAAAGGTCATTGATGCCGATAA	3.78	4.56	3.26	4.16	0.973	4.63	2.82	3.82	1.24	3.11
GCTTACGGGTCACAGGTTATAGCATGAATAGAAT	6.03	3.91	-0.00317	3.73	0.0394	5.75	7.57	6.67	4.61	6.2
ACTATTAGTTGACTTAGGGCAAGCGATACGACGC	0.286	0.302	0.111	0.0469	0.509	0.124	0.824	0.206	0.267	0.144
ATCTCTAGGTAAAGATAGTTCACTGAATGCAAAT	0.402	4.91	1.11	1.37	0.641	1.26	0.98	0.827	0.387	0.797
CCTGCTAGGTCAATGTTCAGCTAAAGCAGCTCGC	3.04	2.39	-0.0143	1.52	0.516	3	2.51	3.63	0.934	2.93
GCTTACGGGTCAAAGATTATAGCATGAATAGAAT	5.74	3.66	-0.0414	3.8	0.557	5.34	6.3	6.09	3.92	5.77
CCGAGTGGGTTATGGGGCATTCAGGCAACGGTGA	0.128	0.155	-0.051	0.764	-0.129	1.74	2.61	3.77	1.55	3.82
GCTGTTAGGTCAGGTTGGTCAGCTAACGGGTACG	1.95	1.14	-0.132	1.04	0.0917	1.79	0.166	1	-0.41	0.138
TCATATAGCTAAACAGGTGAAAGTCCGTAAGTTA	-0.237	-0.00497	-0.0906	0.338	-0.588	1.08	0.667	1.92	2.64	2.23
TAAGACAGGTGAAGGTAACTCAGGTACGCAGTCG	0.669	1.42	0.116	0.904	1.51	0.916	1.01	1.38	1.67	1.57
AGAACGATGGCACGCTGAGTTGATAGCAGAGTAG	-0.77	-0.938	-0.952	-0.881	-1.06	-0.687	0.523	-0.439	-0.196	-0.443
AAAACGAGGGCAATGAGTTGATAGCACGGGTGGC	0.531	0.364	-0.353	-0.0182	-0.657	1.55	2.02	1.44	0.0987	0.879
ATACCAAGGTGATCGTGGGGTCGTTGATACTAAC	1.56	1.27	0.187	2.56	0.143	2.42	0.805	0.876	0.0671	0.468
TCGAGTAGGTTAGTCTGGGCATTCAGCCAACATA	-0.238	-0.131	-0.19	-0.216	-1.35	0.169	-0.258	0.528	0.844	0.781
CCAACTAGGTCAGAACAGGACAGTGAAGGATGAT	1.3	1.41	0.28	0.911	0.446	2.61	4.46	3.56	1.37	2.8
CTCGAAAGGTCGTGCTCAGGTAAGTATACCAAAC	5.43	4.11	0.35	3.55	0.134	5.08	2.41	4.23	1.01	2.94
GCTTGTACATCAAGGTTAAGAAAGACTAAGCTAA	0.247	0.691	-0.229	0.559	-0.133	0.96	0.118	0.299	-0.184	0.084
CGAACTAGGTCAGAACGGGACAGTGAAGGATGAT	0.777	0.488	-0.316	0.113	-0.487	3.16	5.01	4.15	1.79	3.38
ACAGACAGGTGAGTGAAGGTAACTCGGCTGGACG	0.29	0.0989	-0.627	-0.781	-0.86	-0.0904	0.606	0.0767	-0.28	-0.126
TCAAGTTGGTCACGGAGGTCACACACGACGGGTA	3.09	3.76	2.38	3.17	0.603	4.18	3.94	3.95	3.52	3.47
TCATACAGGTAAAAGGTGAAAGTCGGTGTGGTAA	1.87	1.87	-0.0272	2.18	0.661	4.39	6.38	6.45	5.73	7.08
CCGACTGCGGCATAAGGTTACCATAAGCCAGCCC	0.434	1.84	-0.038	0.877	-0.74	0.702	0.575	0.243	-0.468	-0.29
